Unmarked numbers belong to inactive results. Results filed as inconclusive are left out. Activity calls are given as the source filed them. Calls come from the whole dose curve; as a rule, active = well fitted curve in the direction sought with a large enough effect; inconclusive = small, poorly fitted or top-dose-only effect, or another doubt; inactive = no such curve, though single readings can be large; an effect the other way counts as inactive or inconclusive.

A short description of experiment [1]: Quantitative High-Throughput drug screen in 47 multiple myeloma cell lines against the NCATS MIPE library collection: FR4_PLB cell viability assay (AID 1918924; note: nearly all actives have a fitted effect of over 35% in size; note: potency is the fitted concentration of half-maximal effect). An outline of the steps:
(§1)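 Myeloma cell lines, 500 cells per well, exposed to MIPE 4.0 library compounds for 48 h at 37C, 5% CO2. Viability from ATP by CellTiter-Glo luminescence; normalised to DMSO (100%) and media-only (0%) wells.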

Experiment [2] in a line: Quantitative High-Throughput drug screen in 47 multiple myeloma cell lines against the NCATS MIPE library collection: Delta47_JCRB cell viability assay (AID 1918925; note: nearly all actives have a fitted effect of over 45% in size; note: potency is the fitted concentration of half-maximal effect). An outline of the steps:
(§2)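 qHTS of the MIPE 4.0 collection: 500 myeloma cells/well, 48 h drug exposure at 37C in 5% CO2, then CellTiter-Glo for 5 min at room temperature before luminescence reading.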

Experiment [3] in a line: Quantitative High-Throughput drug screen in 47 multiple myeloma cell lines against the NCATS MIPE library collection: EJM_DSMZ cell viability assay (AID 1918926; note: nearly all actives have a fitted effect of over 30% in size; note: potency is the fitted concentration of half-maximal effect). An outline of the steps: as §2
Experiment [4] is described as follows: Quantitative High-Throughput drug screen in 47 multiple myeloma cell lines against the NCATS MIPE library collection: AMO1_DSMZ cell viability assay (AID 1918927; note: nearly all actives have a fitted effect of over 30% in size). An outline of the steps: as §2
Experiment [5] is described as follows: Quantitative High-Throughput drug screen in 47 multiple myeloma cell lines against the NCATS MIPE library collection: ARP1_JJKsccF8 cell viability assay (AID 1918928; note: nearly all actives have a fitted effect of over 40% in size; note: potency is the fitted concentration of half-maximal effect). An outline of the steps:
(§3)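 Myeloma cells, 500 per well, were exposed to MIPE 4.0 drugs by pin transfer for 48 h at 37 °C, 5% CO2. Viability was read as ATP luminescence with CellTiter-Glo, normalised to DMSO-only (100%) and medium-only (0%) wells.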

Experiment [6] can be described thus: Quantitative High-Throughput drug screen in 47 multiple myeloma cell lines against the NCATS MIPE library collection: ARD_JJKsccE7 cell viability assay (AID 1918929; note: potency is the fitted concentration of half-maximal effect). An outline of the steps:
as §2

Experiment [7] is described as follows: Quantitative High-Throughput drug screen in 47 multiple myeloma cell lines against the NCATS MIPE library collection: Karpas417_ECACC cell viability assay (AID 1918961). Note: potency is the fitted concentration of half-maximal effect. The settings on record: Karpas417 myeloma viability, CellTiter-Glo ATP luminescence, 48 h; viability (% of DMSO): at 45.8 µM (top of the series). An outline of the steps:
as §1
(In ATP-based viability assays light output follows the ATP content of the culture.)

The nature of experiment [8]: Quantitative High-Throughput drug screen in 47 multiple myeloma cell lines against the NCATS MIPE library collection: KHM11_PLB cell viability assay (AID 1918962). Note: nearly all actives have a fitted effect of over 35% in size. Note: potency is the fitted concentration of half-maximal effect. An outline of the steps: as §1
Experiment [9] can be described thus: Quantitative High-Throughput drug screen in 47 multiple myeloma cell lines against the NCATS MIPE library collection: JIM3_ECACC cell viability assay (AID 1918963; note: nearly all actives have a fitted effect of over 35% in size; note: potency is the fitted concentration of half-maximal effect). An outline of the steps: as §1
Experiment [10] is described as follows: Quantitative High-Throughput drug screen in 47 multiple myeloma cell lines against the NCATS MIPE library collection: JIM1_ECACC cell viability assay (AID 1918964; note: potency is the fitted concentration of half-maximal effect). An outline of the steps: as §2
A short description of experiment [11]: Quantitative High-Throughput drug screen in 47 multiple myeloma cell lines against the NCATS MIPE library collection: INA6_PLB cell viability assay (AID 1918965; note: potency is the fitted concentration of half-maximal effect; nearly all actives have a fitted effect of over 55% in size). An outline of the steps:
as §1

Experiment [12] in a line: Quantitative High-Throughput drug screen in 47 multiple myeloma cell lines against the NCATS MIPE library collection: JJN3_DSMZ cell viability assay (AID 1918966; note: nearly all actives have a fitted effect of over 50% in size; note: potency is the fitted concentration of half-maximal effect). An outline of the steps: as §2
Experiment [13] in a line: Quantitative High-Throughput drug screen in 47 multiple myeloma cell lines against the NCATS MIPE library collection: H1112_PLB cell viability assay (AID 1918967; note: nearly all actives have a fitted effect of over 30% in size; note: potency is the fitted concentration of half-maximal effect). An outline of the steps:
as §2

Experiment [14] is described as follows: Quantitative High-Throughput drug screen in 47 multiple myeloma cell lines against the NCATS MIPE library collection: KMS27_JCRB cell viability assay (AID 1918970). Note: nearly all actives have a fitted effect of over 30% in size. Note: potency is the fitted concentration of half-maximal effect. The settings on record: KMS27 myeloma cells, CellTiter-Glo ATP viability, 48 h; viability (% of DMSO): at 45.8 µM (top of the series). An outline of the steps: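 Myeloma cells (500 per well) were exposed to MIPE 4.0 compounds for 48 h at 37 °C, 5% CO2; viability was read as ATP luminescence with CellTiter-Glo, normalized to DMSO-only (100%) and media-only (0%) wells.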

Experiment [15] can be described thus: Quantitative High-Throughput drug screen in 47 multiple myeloma cell lines against the NCATS MIPE library collection: KMS12BM_JCRB cell viability assay (AID 1918971). Note: potency is the fitted concentration of half-maximal effect; nearly all actives have a fitted effect of over 35% in size. An outline of the steps: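 Steps: seed 500 cells per well; pin-transfer MIPE 4.0 library; incubate 48 h at 37C, 5% CO2, humidified; add CellTiter-Glo, 5 min room temperature; read luminescence.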

In experiment [16] the test system is Nanoluciferase (engineered Oplophorus gracilirostris luciferase). The experiment can be described thus: Primary Nanoluciferase (NLuc) qHTS assay for identification of artifact compounds. (AID 1845222). An outline of the steps: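 Diluted conditioned medium from NLuc-expressing S16 cells treated with compounds for 15 min at room temperature, then Nano-Glo substrate added; luminescence read after 5 min. Percent inhibition versus no-enzyme and DMSO controls fitted to 4-parameter Hill equation.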
In general terms: In qHTS, concentration-response curves come from the screen itself.

A short description of experiment [17]: Quantitative High-Throughput drug screen in 47 multiple myeloma cell lines against the NCATS MIPE library collection: Karpas620_DSMZ cell viability assay (AID 1918959). Note: nearly all actives have a fitted effect of over 30% in size. Note: potency is the fitted concentration of half-maximal effect. An outline of the steps:
as §1

Experiment [18] in a line: Quantitative High-Throughput drug screen in 47 multiple myeloma cell lines against the NCATS MIPE library collection: Karpas25_ECACC cell viability assay (AID 1918968; note: nearly all actives have a fitted effect of over 35% in size; note: potency is the fitted concentration of half-maximal effect). An outline of the steps: as §2
Experiment [19] is described as follows: Quantitative High-Throughput drug screen in 47 multiple myeloma cell lines against the NCATS MIPE library collection: KMM1_JCRB cell viability assay (AID 1918960). Note: nearly all actives have a fitted effect of over 30% in size. An outline of the steps:
as §3

Experiment [20] in a line: Primary redox qHTS assay for identification of artifact compounds. (AID 1845223). An outline of the steps:
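Amplex Red (25 uM) and HRP (250 mU/mL) in HBSS, with compounds for 15 min, then 250 uM DTT for 30 min, room temperature, dark. Fluorescence 525/598 nm read; normalized to DMSO and 10 uM DA3003; Hill fit.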

As for `Cc1cccc(-c2[nH]c(C(C)(C)C)nc2-c2ccc3c(c2)OCO3)n1`, the Potency in experiment [1] is 29.6 µM (active); in experiment [2], 1.32 µM (active); in [3], 11.8 µM (active); in experiment [5], 16.6 µM (active); in experiment [6], 5.26 µM (active); in experiment [7], 1.66 µM (active). Further, the Potency in experiment [8] was 1.18 µM (active); in experiment [9] it was 0.833 µM (active); in [10], 6.62 µM (active); in experiment [11], 2.64 µM (active); in [12], 14.8 µM (active); in [13] it was 1.32 µM (active). Further, the results for the Potency in [14] and in [15] were 1.32 µM (active) and 18.7 µM (active), respectively. Also, in experiment [4], the Potency result was “inactive”.

On to `c1cc(OCCN2CCCCC2)cc(-c2n[nH]c3ccc(-c4ncn[nH]4)cc23)c1`, for which the Potency result in experiment [16] and in experiment [17] was “inactive” each time. Further, the Potency was 13.2 µM (active) in experiment [2]; 33.2 µM (active) in experiment [3]; 14.8 µM (active) in [8]; 18.7 µM (active) in [9]; 6.62 µM (active) in [11]; 11.8 µM (active) in experiment [12]. The results for the Potency in experiment [18] and in experiment [14] were 14.8 µM (active) and 18.7 µM (active), respectively.

In the case of `Cc1cn([C@@H]2C[C@@H](O)[C@H](CO)O2)c(=O)[nH]c1=O`, the Potency entry in experiment [1], in experiment [2], in experiment [3], in experiment [4], in experiment [5] and in [6] was “inactive” in each case. The Potency entry in experiment [17], in [19], in experiment [7], in [8], in experiment [9] and in experiment [10] was “inactive” in each case. Besides, the Potency entry in [12], in experiment [13], in experiment [18] and in experiment [14] was “inactive” throughout. In addition, the Potency in [11] was 0.0166 µM (active).

Consider `C[C@H](c1ccc(F)cc1CCCC(=O)O)N(c1cc(F)ccc1F)S(=O)(=O)c1ccc(Cl)cc1`, for which the Potency entry in [16], in [4], in experiment [17] and in experiment [14] was “inactive” in each case. Moreover, the Potency in [2] was 20.9 µM (active); in [5] it was 0.935 µM (active); in experiment [9] it was 26.4 µM (active); in experiment [18] it was 20.9 µM (active); in [15], 1.48 µM (active).

On to `COc1ccc(-c2ccc3ncc4c(c3c2)n(-c2ccc(N3CCNCC3)c(C(F)(F)F)c2)c(=O)n4C)cn1`, for which the Potency result in experiment [16] is “inactive”. Also, the Potency in experiment [3] was 0.0332 µM (active); in experiment [17], 0.0833 µM (active); in [12], 0.0066 µM (active); in [13], 0.0935 µM (active); in experiment [15], 0.332 µM (active).

In the case of `NC(=O)c1ccc(N(C(N)=O)c2c(F)cccc2F)nc1-c1ccc(F)cc1F`, the Potency entry in experiment [16], in experiment [5], in [17], in experiment [10] and in experiment [14] was “inactive” throughout. Besides, the Potency in experiment [2] was 5.9 µM (active); in experiment [9], 11.8 µM (active); in [11], 18.7 µM (active); in [13], 5.26 µM (active); in experiment [18] it was 7.43 µM (active).

Turning to `O=S(=O)(O)c1ccc2cc(N=Nc3cc(S(=O)(=O)O)c4cccnc4c3O)ccc2c1`, the compound was called inactive in experiment [20]. Moreover, the Potency was 16.6 µM (active) in experiment [3], 2.35 µM (active) in experiment [5], 18.7 µM (active) in experiment [12] and 16.6 µM (active) in experiment [15]. Besides, the Potency entry in experiment [4], in [6], in experiment [17], in [19], in experiment [18] and in experiment [14] was “inactive” throughout.

These data come from PubChem BioAssay (NCATS).
